In the library only some 4.6% were active in any assay of this set; here they are far more common.
tim10-1 inh: tim10-1 yeast growth inhibition; inhibition, % at 20 µM; S. cerevisiae tim10-1 ts strain growth, BacTiter-Glo, 24 h; actives 2.2% (n = 330,000); AID 463190;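 active = inhibition of at least 40%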;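 also: mutant grown at 25 °C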
NLRP3 yeast inh: blocks the NALP3 inflammasome reconstituted in yeast; Yeast reconstituted NLRP3/ASC/caspase-1, beta-gal luminescence, 24 h; inhibition, % at 10 µM; actives 0.39% (n = 330,000); AID 2825;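 active = inhibition of 50% or more; inactive = inhibition below 50%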
SKKanGAS inh: SKKanGAS growth inhibition; inhibition, % at 7.5 µM; S. pyogenes SKKanGAS, kanamycin growth, BacTiter-Glo, 6 h; AID 1662; actives 1.3% (n = 300,000);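 active = mean replicate score, as percent of positive control median, at least 50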;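 also: strain carries kanamycin resistance gene driven by streptokinase promoter and grows in 40 µg/ml kanamycin; loss of luminescence reflects streptokinase promoter inhibition or plain growth inhibition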
TIM10 inh: growth inhibitors of TIM10 yeast strain; AID 463195; actives 1.4% (n = 330,000); S. cerevisiae TIM10 strain growth, BacTiter-Glo luminescence, 24 h; inhibition, % at 10 µM;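 active = inhibition of 40% or more at the single tested concentration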;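 also: wild-type TIM10 isogenic control strain grown at permissive 25 °C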
tim23-1 inh: inhibits growth of tim23-1 mutant yeast | S. cerevisiae tim23-1 growth, BacTiter-Glo luminescence, 24 h | inhibition, % at 20 µM | actives 1.3% (n = 330,000) | AID 463212;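 active = growth inhibition of the mutant yeast at or above 50%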;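 also: temperature-sensitive mutant grown at 25 °C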
Each line names hits and unclear results; the compound was inactive in the other large screens; ! = a repeat was not active.

COc1ccc(-c2csc(NC(=O)c3ccccc3NS(=O)(=O)c3ccc(F)c(F)c3)n2)cc1	SKKanGAS inh 84
CC(C)CC(=O)Nc1ccc(C(=O)NNC(=S)NC(=O)C2CCCCC2)cc1	SKKanGAS inh 93
Cc1ccc(C(=O)NNC(=S)NC(=O)c2ccccc2)cc1	SKKanGAS inh 99
Cc1nnc(SCC2=C(C(=O)O)N3C(=O)C(NC(=O)Cn4cnnn4)C3SC2)s1 (configuration not stated)	SKKanGAS inh 106
O=C(O)c1ccc(N2CC3CC(C2)c2cccc(=O)n2C3)c(NC(=S)Nc2ccc(Br)cc2)c1 (configuration not stated)	none
Cc1nnc(SCC2=C(C(=O)O)N3C(=O)[C@@H](NC(=O)Cn4cnnn4)[C@H]3SC2)s1	SKKanGAS inh 105!
O=C(NCC(c1ccc(F)cc1)N1CCOCC1)c1nn(-c2ccccc2)c(=O)c2ccccc12 (configuration not stated)	none (no result: SKKanGAS inh)
COc1ccc(-c2nnc(NC(=O)c3ccc(S(=O)(=O)N4COCC4(C)C)cc3)o2)cc1	SKKanGAS inh 89
Cc1ccc(NC(=S)N(Cc2ccc(Br)cc2)Cc2ccc(C(=O)O)cc2)cc1C	SKKanGAS inh 53
COC(=O)c1cc(OC)c(OC)cc1N1C(=O)CC(C)(C)CC1=O	none
Cc1ccc(O)c(-c2cc(-c3cccc(Br)c3)n[nH]2)c1	SKKanGAS inh 100
O=C(c1ccccc1[N+](=O)[O-])n1cnc2ccccc21	none
COc1ccc(CNC2CCSc3ccccc32)cc1OC (configuration not stated)	none
CC1(C2CC2)NC(=O)N(CC(=O)Nc2ccccc2F)C1=O (configuration not stated)	none (no result: SKKanGAS inh)
COc1cccc(/C=N/Nc2nc(Nc3ccc([N+](=O)[O-])cc3)nc(N3CCCC3)n2)c1O	SKKanGAS inh 73
CC(=O)Nc1ccc(SCC(=O)Nc2ccccc2N2CCOCC2)cc1	none (no result: SKKanGAS inh)
Oc1cccc(-c2nc3ccc4ccccc4c3c3c2CCC3)c1	SKKanGAS inh 63
CC(=O)Nc1ccc(NC(=O)CSc2nnc(NC(=O)c3ccc(Br)o3)s2)cc1	SKKanGAS inh 73
Clc1ccccc1C(c1ccccc1)(c1ccccc1)n1ccnc1	SKKanGAS inh 50
Cc1cc(Nc2ccccc2)n(-c2nc3ccccc3[nH]2)n1	SKKanGAS inh 114
Nc1nc(-c2ccccc2)c(N=Nc2cccc3ccccc23)s1	SKKanGAS inh 57
CO/N=C(/C(=O)N[C@@H]1C(=O)N2C(C(=O)O)=CCS[C@H]12)c1cnc(N)s1	SKKanGAS inh 99 (no result: tim10-1 inh, NLRP3 yeast inh, TIM10 inh, tim23-1 inh)
O=C(NCc1ccccn1)C(=O)Nc1nc(C23CC4CC(CC(C4)C2)C3)cs1	SKKanGAS inh 75
C/C(=N\Nc1nc2ccc(Cl)cc2o1)c1ccccc1	SKKanGAS inh 68
COc1ccc(CNC(=S)N/N=C/c2ccc(O)c(OC)c2)cc1	none
CCN(CC)CCN(C(=O)c1ccc(Br)s1)c1nc2cc3c(cc2s1)OCCO3	none
Cn1c(N)c(C(=O)COC(=O)CCc2c[nH]c3ccccc23)c(=O)n(C)c1=O	SKKanGAS inh 63
CCOc1ccc(C(=O)Nc2nnc(C3=COCCO3)o2)cc1	SKKanGAS inh 72
CCOC(=O)c1cnc(-n2nc(C)cc2C)nc1Nc1ccc(N(C)C)cc1	SKKanGAS inh 97
CC(=O)Nc1ccc(-c2cn3ccsc3n2)cc1	none
COc1ccccc1-c1c(C)nn2c(N3CCOCC3)cc(C)nc12	none
COC(=O)[C@@]1(Cc2ccc(F)cc2)[C@H]2c3cc(C(=O)N4CCCC4)n(CCCNc4ncc(C(F)(F)F)cc4Cl)c3C[C@H]2CN1C(=O)c1ccccc1	none
CCCCn1c(N)c(N(C)C(=O)c2c(C)nn(-c3ccccc3)c2C)c(=O)[nH]c1=O	none (no result: SKKanGAS inh)
COC(=O)c1ccccc1NC(=O)c1nc(S(=O)(=O)Cc2ccccc2)ncc1Cl	SKKanGAS inh 58
Cc1ccc2nc(N/N=C/c3ccccc3F)nc(-c3ccccc3)c2c1	SKKanGAS inh 106
O=C(c1ccc(Br)o1)N1N=C(c2ccc(Cl)cc2)CC1c1ccco1 (configuration not stated)	SKKanGAS inh 60
Cc1ccc(CN(C)C(=O)C2CCC(=O)N(CC3CCCCC3)C2)o1 (configuration not stated)	none
Cc1cc(Nc2ccccc2)n(-c2ccccc2)n1	none
Cc1cccc(C(=O)NNC(=S)NC(=O)c2cccs2)c1	SKKanGAS inh 76
CN(C)/C=C/C(=O)c1ccn(S(=O)(=O)c2ccccc2)c1	none
Cc1cccc(Cn2cnc3ccccc32)c1	none
Nc1c(-c2ccccc2)sc2ccc3ccccc3[n+]12	none
O=C(CSCc1cccc(Cl)c1)OCc1nc2ccsc2c(=O)[nH]1	none
O=C(NCC(=O)N1CCN(c2ncccn2)CC1)c1ccccc1OC(F)F	none (no result: SKKanGAS inh)
COc1ccc(NC(=O)CN(C)C(=O)Cc2ccc(-c3ccccc3)cc2)cc1	none (no result: SKKanGAS inh)
O=C(N/N=C/c1cc(Cl)cc([N+](=O)[O-])c1O)NC12CC3CC(CC(C3)C1)C2	SKKanGAS inh 50
N#C/C(=C/c1ccc(F)cc1)S(=O)(=O)c1ccccc1	none
O=C(NC(Cc1c[nH]c2ccccc12)C(=O)N/N=C/c1cccc2ccccc12)c1cccs1 (configuration not stated)	SKKanGAS inh 60
CN1CC(c2ccc(Cl)c(Cl)c2)[C@@]2(COc3ccccc3C2=O)[C@@]12C(=O)Nc1ccccc12 (some centres not stated)	SKKanGAS inh 79
Cc1sc2nc(SCc3ccccc3)n(Cc3ccco3)c(=O)c2c1C	none
COc1cc(OC)cc(C(=O)Nc2ccc(N3CCOCC3)cc2N2CCOCC2)c1	none (no result: SKKanGAS inh)
Fc1ccccc1OCCn1c(=S)[nH]c2ccccc21	none
Cc1cnc(NC(=O)c2cc3c(C)nn(Cc4ccccc4Cl)c3s2)s1	SKKanGAS inh 54
Cc1cc2c(cc1C)CSC(c1c(O)ccc3ccccc13)SC2	SKKanGAS inh 94
COc1cc(NC(=O)CN2C(=O)COc3ccc(S(=O)(=O)N4CCCC4)cc32)cc(OC)c1	none
COc1ccc(Cl)cc1/C=C/c1ccc2cccc(O)c2n1	SKKanGAS inh 89
CCc1cc[n+](C2=C([O-])c3ccccc3C(=O)/C2=N\S(=O)(=O)c2cccs2)cc1	SKKanGAS inh 89
COc1cccc(/C=C(/C(=O)OCC(=O)NC2CCCC(C)C2C)c2ccccc2)c1 (configuration not stated)	SKKanGAS inh 65 (no result: tim10-1 inh, NLRP3 yeast inh, TIM10 inh, tim23-1 inh)
CCc1ccc(NC(=O)NCc2cccnc2)cc1	none
Cc1c(/C=N/NC(=O)c2ccc(O)cc2)c2ccccn2c1C(=O)c1ccc(F)cc1	SKKanGAS inh 52
CCOc1ccc(NC(=O)CC2C(=O)N(C)C(=S)N2CCCc2ccccc2)cc1 (configuration not stated)	none
Cc1ccc(Nc2c(-c3ccccn3)nc3ccc(C)cn23)cc1	SKKanGAS inh 97
O=C(Nc1ccc(N2CCCC2)c(S(=O)(=O)Nc2cccc(C(F)(F)F)c2)c1)c1cccs1	SKKanGAS inh 52
CCCCC(=O)NC(=S)NNC(=O)CCc1ccccc1	SKKanGAS inh 76
CC(C)Cc1csc(NC(=O)c2ccc(Cl)cc2)c1C(=O)O	SKKanGAS inh 74
O=c1c2c([N+](=O)[O-])cc([N+](=O)[O-])cc2sn1Cc1ccccc1	SKKanGAS inh 85
COc1ccc(OCc2cc(=O)c3ccc4c(c3o2)C=CC(C)(C)O4)cc1OC	none (no result: SKKanGAS inh)
Cc1cc(N2CCCC2)ccc1NC(=O)COc1cccc(C(F)(F)F)c1	none

Screening results from PubChem BioAssay.
